MIN6 prolif-1 = MIN6 beta-cell proliferation induction; AID 2380; proliferation, % at 10 µM; MIN6 cells proliferation, ATPlite luminescence, 48 h; cells starved in 0.2% serum; 100% = growth in 10% serum; 330,000 compounds, 0.29% hits;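 active = compounds whose signal lies at least 3.5 SD above the mean of all wells on their plate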
A3A deaminase = inhibitors of human APOBEC3A DNA deaminase. P31941. recombinant A3A, FAM/TAMRA ssDNA deamination fluorescence. inhibition, % at 20 µM. 330,000 compounds, 0.41% hits;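 active = at least 40% inhibition at 20 µM here, with at most 30% in a related deaminase screen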
APOBEC3G inh = APOBEC3G (human) deaminase inhibition | Q9HC16 | recombinant A3G, ssDNA deamination FAM/TAMRA fluorescence | inhibition, % at 20 µM | 330,000 compounds, 0.28% hits;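 active = inhibition of at least 40% at 20 µM, with no more than 30% in the related APOBEC3A deaminase screen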
Target sequence (Q9HC16 whole entry, looked up): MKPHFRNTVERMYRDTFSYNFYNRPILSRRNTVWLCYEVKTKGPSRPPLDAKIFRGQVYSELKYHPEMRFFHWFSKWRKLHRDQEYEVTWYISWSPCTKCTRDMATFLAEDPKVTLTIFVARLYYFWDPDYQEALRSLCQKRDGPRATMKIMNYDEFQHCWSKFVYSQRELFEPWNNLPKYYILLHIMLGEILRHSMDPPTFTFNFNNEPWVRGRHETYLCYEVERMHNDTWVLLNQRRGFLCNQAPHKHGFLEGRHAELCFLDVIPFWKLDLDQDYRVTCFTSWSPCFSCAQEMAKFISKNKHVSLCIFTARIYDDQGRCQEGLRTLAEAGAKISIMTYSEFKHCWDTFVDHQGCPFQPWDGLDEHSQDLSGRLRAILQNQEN
Bfl-1 A1 inh = inhibitors of the anti-apoptotic protein A1, read as caspase activation | MEF A1-2A-BIM cells, Caspase-Glo 3/7 luminescence, 3 h; percent of clofoctol response, vehicle zero | 330,000 compounds, 0.066% hits | caspase activation, % (no concentration beside the values) | AID 2462;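 active = over half of replicate activation scores above 10%, or exactly half above 10 with the replicate mean above 10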
MIN6 prolif-2 = MIN6 beta-cell replication induction, confirmed; shares compounds with MIN6 prolif-1; MIN6 beta-cell proliferation, ATPlite luminescence, 48 h; cells kept in 0.2% serum; scaled between 0.2% and 10% serum; proliferation increase, % at 50 µM; 920 tested, under 10 active; AID 463095;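 active = proliferation increase above 40% at any of the four tested concentrations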
Each line names hits and unclear results; the compound was inactive in the other large screens (follow-up assays come after a bar, where shown). Compounds with a hit are over-represented: about 1.1% of the library has one in this group of screens.

COc1ccc(CCN2C(=O)CSC2=S)cc1OC	none
C=CCSc1nc2c(c(=O)[nH]c(=O)n2C)n1C/C=C(/C)Cl	MIN6 prolif-1 6.7 | MIN6 prolif-2 inactive
CCC(C(=O)Nc1cc(C)nn1-c1nc(C)cc(C)n1)c1ccccc1 (stereo not drawn)	MIN6 prolif-1 6.1 | MIN6 prolif-2 inactive
O=C(Nc1c(Cl)cc(Cl)cc1C(=O)NCCN1CCOCC1)c1ccc(Cl)cc1Cl	MIN6 prolif-1 8.7 | MIN6 prolif-2 inactive
COc1ccc(CNC(=O)CN(Cc2ccco2)C(=O)CNS(=O)(=O)c2ccc(F)cc2)cc1	none
CN(C)/N=C/c1c(O)ccc2ccccc12	none
O=C(NCC1CCCO1)/C(=C\c1ccccc1F)NC(=O)c1ccccc1 (stereo not drawn)	none
COc1ccccc1C(C)NCC(=O)Nc1ccccc1C(F)(F)F (stereo not drawn)	MIN6 prolif-1 5.3 | MIN6 prolif-2 inactive
Cc1ccc(C(=O)NCCN2CCOCC2)c(Cl)c1	MIN6 prolif-1 6.0 | MIN6 prolif-2 inactive
CCc1ccccc1NC(=O)C(Cc1ccccc1)c1nn[nH]n1 (stereo not drawn)	none
Cc1ccc(S(=O)(=O)N2CCN(C(=O)CC(C)n3nc(C)c(Cl)c3C)CC2)cc1C (stereo not drawn)	none
COCCC(=O)N1CCC(Oc2ccc(C(=O)N(C)C3CCCCC3)cc2)CC1	MIN6 prolif-1 6.6 | MIN6 prolif-2 inactive
CCN(CC)S(=O)(=O)c1cccc(-c2nnc(SCC(=O)c3cc(C)n(C)c3C)o2)c1	MIN6 prolif-1 12 | MIN6 prolif-2 inactive
COc1ccc(OCC(=O)Nc2nnc(S(=O)(=O)N3CCCCCC3)s2)cc1	none
CC(=O)N1N=C(c2ccc(Cl)cc2)OC12CCCC2	MIN6 prolif-1 7.3 | MIN6 prolif-2 inactive
CC(=O)Oc1ccc(C(=O)Nc2cccc(C(=O)c3cccc(NC(=O)c4ccc(OC(C)=O)cc4)c3)c2)cc1	none
CCN1CCCC1CNC(=O)c1csc2c1CCCC2 (stereo not drawn)	MIN6 prolif-1 6.4 | MIN6 prolif-2 inactive
CN(C)c1ccc(C(=S)N2CCOCC2)cc1	MIN6 prolif-1 9.0 | MIN6 prolif-2 inactive
Cc1cccc(N2CCC(N3CCN(C4CCCCC4)C(CCO)C3)CC2)c1C (stereo not drawn)	none
CC(=O)Nc1ccc(S(=O)(=O)N2CCN(C(=O)c3ncoc3-c3ccc(C)cc3)CC2)cc1	none
COc1ccc(-c2cn[nH]c2-c2ccc(OC)cc2O)cc1	MIN6 prolif-1 9.3 | MIN6 prolif-2 inactive
CCC(=O)N1CC2(CC(c3cccc(NC(=O)CC(c4ccccc4)c4ccccc4)c3)=NO2)C[C@H]1C(N)=O (stereo partly drawn)	none
COc1ccc(C(=O)N2CCCC(CNC(=O)c3ccccc3Cl)C2)o1 (stereo not drawn)	none
Cn1nc(C(F)(F)F)c2cc(C(=O)O)sc21	none
O=C(c1ccccc1)N1CCN(c2ccc(N3CCOCC3)nn2)CC1	none
Cc1ccc(C2=NNC(C(O)C(O)C(O)CO)S2)cc1 (stereo not drawn)	MIN6 prolif-1 5.8 | MIN6 prolif-2 inactive
COc1ccc(NC(=O)CN(C)C(=O)CN2C(=O)NC3(CCCC3)C2=O)cc1	MIN6 prolif-1 16 | MIN6 prolif-2 inactive
CCC1(c2ccc(F)cc2)NC(=O)N(CC(=O)N2CC(=O)Nc3ccccc32)C1=O (stereo not drawn)	none
COc1ccc(Nc2nc(N(C)c3ccccc3)nc(N)c2[N+](=O)[O-])cc1	MIN6 prolif-1 10 | MIN6 prolif-2 inactive
O=C1CCCCCCC1Sc1ccccc1[N+](=O)[O-] (stereo not drawn)	MIN6 prolif-1 6.2 | MIN6 prolif-2 inactive
CC(C)n1cnc2c(N(C)c3cccc(Cl)c3)nc(N(CCO)CCO)nc21	MIN6 prolif-1 17 | MIN6 prolif-2 inactive
N#C/C(=C\c1ccccc1)C(=O)OCC(=O)N1CCCC1	none
CCOC(=O)C1CCCN(S(=O)(=O)c2ccc(Cl)nc2)C1 (stereo not drawn)	none
Cc1ccc(S(=O)(=O)N(CC(O)CN2C(=O)NC(C)(C)C2=O)c2ccccc2)cc1 (stereo not drawn)	MIN6 prolif-1 8.8 | MIN6 prolif-2 inactive
O=C1NC2(CCCCC2)C(=O)N1c1ccc(Cl)cc1	MIN6 prolif-1 8.4 | MIN6 prolif-2 inactive
COc1ccc(OC)c2c1sc(=NC(=O)C1COc3ccccc3O1)n2C (stereo not drawn)	MIN6 prolif-1 7.7 | MIN6 prolif-2 inactive
CN(C)c1ccc(C(=S)N2CCCCCC2)cc1	none
O=C(CCNS(=O)(=O)c1cccc(C(F)(F)F)c1)NCc1ccco1	none
CC1CCN(CC(=O)Nc2nc(-c3ccccc3)cs2)CC1	MIN6 prolif-1 6.2 | MIN6 prolif-2 inactive
CC(=O)c1ccc(S(=O)(=O)N2CCNC(=O)C2)cc1	none
CC(/C=N/n1c(-c2ccc(Cl)cc2)n[nH]c1=S)=C\c1ccco1	none

High-throughput results from PubChem.
